An excerpt weighted towards active compounds, which were near 0.92% of everything screened.
UGM FP inh = M. tuberculosis UGM enzyme inhibitors, primary screen, biochemical, fluorescence polarization, single point. hit rate 0.06% among 320,000. UDP-galactopyranose mutase (Mycobacterium tuberculosis (strain ATCC 25618 / H37Rv)), …. purified UGM, fluorescence polarization probe displacement. inhibition, % at 10 µM; in the data active means inhibition above about 10%, passing the limit was not always enough
FadD28 binding = inhibitors of FadD28 bisubstrate probe binding, primary screen, biochemical, fluorescence polarization, single point. Mycobacterium tuberculosis FadD28 fatty-acid-AMP ligase. inhibition, % at 12.5 µM. hit rate 0.22% among 360,000. AID 588549, 2011; in the data active means inhibition above about 8.5%, passing the limit was not always enough
Mtb hypoxia rep = PubChem AID 1159583 | M. tuberculosis hypoxia-regulated fluorescent reporter, fluorescence | hit rate 0.1% among 300,000 | fluorescence inhibition, % (no concentration beside the values); in the data active means fluorescence inhibition mostly above about 23%, no sharp cut-off; inactive means mostly below about 17%
RecA splice inh = Mtb RecA intein splicing inhibitors, primary screen, biochemical, fluorescence, HTS; Protein RecA (Mycobacterium tuberculosis (strain ATCC 25618 / H37Rv)), P9WHJ3; cell-free RecA intein splicing; inhibition, % (test concentration not listed); hit rate 0.75% among 290,000; AID 2221, 2009; in the data active means inhibition above about 30%
Rv3671c inh = Rv3671c serine protease inhibitors, primary screen, biochemical, fluorescence polarization, M. tuberculosis H37Rv | P9WHR9 | inhibition, % at 5.96 µM | hit rate 0.048% among 320,000 | AID 2606, 2010; in the data active means inhibition above about 38%;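 further: extracellular domain of Rv3671c used as enzyme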
Each line names hits and unclear results; the compound was inactive in the other large screens.

Cc1[nH][nH]c(=O)c1C=NCc1ccc(Cl)cc1	none
CC(NC(=O)c1ncn(Cc2ccccc2)c1C(=O)NC(C)c1ccccc1)c1ccccc1 (stereo not given)	none (no result: UGM FP inh, FadD28 binding, RecA splice inh, Rv3671c inh)
O=S(=O)(c1ccccc1)[C@@]1(c2ccc(Br)cc2)CC2ON=C(c3cccc(Br)c3)C2C1 (stereo not given in full)	none (no result: UGM FP inh, FadD28 binding, RecA splice inh, Rv3671c inh)
COCCCNC1=C(Cl)C(=O)c2ccccc2C1=O	none
Cc1cccc(NC(=O)CN2C(=O)N/C(=C\c3cccn3-c3cccc(C(=O)O)c3)C2=O)c1	FadD28 binding 18.1
Cc1ccc(OCC(=O)NN=Cc2ccncc2)c(C)c1	none (no result: UGM FP inh, FadD28 binding, RecA splice inh, Rv3671c inh)
CCN(CC)S(=O)(=O)c1cccc(C(=O)NN=Cc2ccccc2OCC(=O)O)c1	none (no result: UGM FP inh, FadD28 binding, RecA splice inh, Rv3671c inh)
COc1ccc(CC(=O)Nc2nnc(SCc3ccccc3)s2)cc1S(=O)(=O)N1CCOCC1	FadD28 binding 13 (no result: Mtb hypoxia rep)
Cc1cccc(NC(=O)CN2C(=O)N/C(=C\c3ccccc3OCc3ccc(C(=O)O)cc3)C2=O)c1	FadD28 binding 41.8 (no result: RecA splice inh)
CC(CC(=O)Nc1ccccn1)=NNC(=O)c1ccccc1	none (no result: UGM FP inh, FadD28 binding, RecA splice inh, Rv3671c inh)
Cc1ccc(C(=O)NN=Cc2ccc(-c3cccc(Cl)c3)o2)cn1	none (no result: UGM FP inh, FadD28 binding, RecA splice inh, Rv3671c inh)
Cc1ccccc1NC(=O)c1nc(S(C)(=O)=O)ncc1Cl	none (no result: RecA splice inh)
COC(=O)Cc1c(C)[nH]n(-c2cc(Cl)cc(Cl)c2)c1=O	RecA splice inh 40.3
Cc1onc(-c2ccccc2)c1C(=O)NN=Cc1cccs1	none (no result: UGM FP inh, FadD28 binding, RecA splice inh, Rv3671c inh)
O=[N+]([O-])c1ccc(N2CCOCC2)c2ccncc12	RecA splice inh 30
Cc1nc2c(-c3ccc(F)cc3)c(C)[nH]n2c(=O)c1Cl	RecA splice inh 42.7
O=C(CNS(=O)(=O)c1ccc([N+](=O)[O-])cc1)N/N=C/c1ccc(O)cc1O	FadD28 binding 21.9 (no result: Mtb hypoxia rep)
O=[N+]([O-])c1cccc2c(N3CCOCC3)ccnc12	none
NC(=S)N=Nc1c(O)cc(O)c2[nH]c(=O)ccc12	FadD28 binding 30 (no result: UGM FP inh, Mtb hypoxia rep, RecA splice inh, Rv3671c inh)
Cc1ccc(C(=O)NCCN2C3=NCC(C)N3CC2Cc2ccc(O)cc2)cc1Br (stereo not given)	none (no result: UGM FP inh, FadD28 binding, RecA splice inh, Rv3671c inh)
Cc1nnc(NC(=O)CSc2ccc(-c3ccccn3)nn2)s1	Mtb hypoxia rep 67.6 (no result: FadD28 binding)
CCc1ccc(S(=O)(=O)N=C2C=C(Sc3ncn[nH]3)C(=O)c3ccccc32)cc1	none (no result: UGM FP inh, FadD28 binding, RecA splice inh, Rv3671c inh)
FC(F)(F)c1ccc(C2[C@H]3CN(Cc4cccnc4)[C@H](c4ccccc4)C34CC2(c2cccnc2)C4)cc1 (stereo not given in full)	RecA splice inh 40 (no result: Mtb hypoxia rep)
COc1cccc(-c2cn(CC3CCC(C4CCC(Cn5cc(-c6cccc(OC)c6)nn5)O4)O3)nn2)c1 (stereo not given)	none (no result: UGM FP inh, FadD28 binding, RecA splice inh, Rv3671c inh)
CC(C)(C)c1csc(NC(=O)Cn2c(=O)oc3ccccc32)n1	FadD28 binding 11.1 (no result: Mtb hypoxia rep, RecA splice inh)
COc1cc(C2C(C#N)=C(N)OC3=C2C(=O)CCC3)c([N+](=O)[O-])cc1OC (stereo not given)	FadD28 binding 21
Cc1c(Br)c(O)c(Br)c(O)c1/C=N/n1c(-c2ccccc2)n[nH]c1=S	FadD28 binding 21 (no result: Mtb hypoxia rep)
N#CC(C#N)=NNc1ccc(S(N)(=O)=O)cc1	FadD28 binding 25.0 (not shown: Mtb hypoxia rep)
C#CCn1cc(C=NNc2nc3ccccc3[nH]2)c2ccccc21	none (no result: UGM FP inh, FadD28 binding, RecA splice inh, Rv3671c inh)
Cc1c(C=CC(=O)c2ccc(C(C)C)cc2)cnn1C	none (no result: UGM FP inh, FadD28 binding, RecA splice inh, Rv3671c inh)
C/C(CC(=O)Nc1ccccn1)=N\NC(=O)c1ccccc1	none (no result: FadD28 binding, Mtb hypoxia rep)
COc1cccc(NC(=O)Cn2c(=O)oc3ccccc32)c1	FadD28 binding 38.9
O=C(O)c1ccc(NN=Cc2ccc(-c3cccc(Cl)c3)o2)cc1	none (no result: UGM FP inh, FadD28 binding, RecA splice inh, Rv3671c inh)
CC(=O)n1cc(C2C=C(C(=O)N3CCN(C)CC3)OC(OCc3ccc(CO)cc3)C2)c2ccccc21 (stereo not given)	none (no result: UGM FP inh, FadD28 binding, RecA splice inh, Rv3671c inh)
CCN(CC)c1ccc2nc3ccc(N)cc3[n+](-c3ccccc3)c2c1	FadD28 binding 48.2 (no result: UGM FP inh, Mtb hypoxia rep, RecA splice inh, Rv3671c inh)
Cc1nc2ccccc2c2c1C(=O)N(c1cccc(C(=O)O)c1)C2=O	RecA splice inh 44.8
O=c1cc(-c2ccccc2Cl)oc2c(NS(=O)(=O)c3cc(Cl)cc(Cl)c3O)ccc(O)c12	FadD28 binding 13 (no result: Mtb hypoxia rep)
Nc1ncnc2c1nc(N1CCCCC1)n2C1OC(CO)C(O)C1O (stereo not given)	none (no result: UGM FP inh, FadD28 binding, RecA splice inh, Rv3671c inh)
C[C@@]12CCC=CC1C(c1ccc3ccccc3c1C=Cc1ccccc1)N(Cc1ccccc1)C2=O (stereo not given in full)	none (no result: UGM FP inh, FadD28 binding, RecA splice inh, Rv3671c inh)
Cc1ccc(S(=O)(=O)N2CCOCC2)cc1C(=O)OCC(=O)NC1CC1	Mtb hypoxia rep 33 (no result: RecA splice inh)
CCCOc1ccc(N)cc1N	RecA splice inh 30.3 (no result: Mtb hypoxia rep)
CC(=O)c1cccc(NC(=O)NC2CCCCCCC2)c1	FadD28 binding 15, Mtb hypoxia rep 33
